Assay results taken from PubChem BioAssay (NCI).
Compounds without any hit were thinned out: in the full panel of roughly 83,000, 20% have a hit.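 The endpoint reported here, percent growth, reads 100 for growth as untreated, 0 for no net growth and -100 for all cells dead.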 The source made the active and inactive calls. Rule for the calls: active = growth percent below 10; inactive = the rest.

These compounds were tested on ACHN renal (assay: NCI-60 one-dose screen, 48 h (100 = growth as untreated, 0 = no growth, -100 = all killed)). Conditions: 10 µM unless noted.
With `Cc1cccc(/C=C/c2nn3c(-c4ccco4)nnc3s2)c1` the growth was 102% (inactive). `Cc1sc2c(c1C)c(=O)nc1c(-c3nc(-c4ccc(F)cc4)no3)n[nH]n12` was tested, and the growth was 96.5% (inactive). For `C[C@@H]1CN(c2ccc3ncc(C#Cc4cncc(C(=O)Nc5ccc(CN6CCN(C)CC6)c(C(F)(F)F)c5)c4)n3n2)C[C@H](C)O1`, the growth was -94% (active). For `Nc1c(C(=O)Nc2ccc(Cl)cc2)sc2nc(-c3cnccn3)cc(-c3cccs3)c12`, the growth was 17% (inactive). For `O=c1[nH]c2ccccc2cc1CSc1ccccc1Nc1nccc(-c2ccc(C(F)(F)F)cc2)n1`, the growth was 48% (inactive). In the case of `Cc1c(Nc2nnc(SCC(=O)Nc3sc4c(c3C#N)CCCC4)s2)c(=O)n(-c2ccccc2)n1C`, the growth is reported as 100% (inactive). `CS(=O)(=O)c1ccc(-c2nc3ccccn3c2C=Nc2ccc(Cl)cc2)cc1` was tested, and the growth was 49.4% (inactive). For `N[C@@H](Cc1cn(-c2c3ccccc3nc3ccccc23)nn1)C(=O)O`, the growth was 93.5% (inactive). In the case of `CC(C)(C)Nc1nc2c(OCCc3ccccc3)cccn2c1-c1cccc(F)c1`, the growth is reported as 5.29% (active). In the case of `CCN1C(=S)N(c2ccccc2)C2NC(=O)N(/N=C/C=C/c3ccccc3OC)C21` (stereo not drawn), the growth is reported as 80.1% (inactive). With `CCOC(=O)c1csc(NC(=O)CSc2nc3sc4c(c3c(=O)n2-c2ccc(Cl)cc2)CCCC4)n1` the growth was 102% (inactive). With `Cc1ccc(CNS(=O)(=O)/N=C2\NC(=O)NC2=C(Cl)Cl)cc1` the growth was 73% (inactive). In the case of `CO/N=C1\CCc2c(sc(NC(=O)c3cccc(C(F)(F)F)c3)c2C(N)=O)C1`, the growth is reported as -23.7% (active). With `O=C(CSc1nc2sc3c(c2c(=O)n1-c1ccc(Cl)cc1)CCCC3)N/N=C/c1ccc(F)cc1` the growth was 108% (inactive). For `CN1CCN(Cc2ccc(NC(=O)c3cncc(C#Cc4cnc5[nH]ncc5c4)c3)cc2C(F)(F)F)CC1`, the growth was 8.5% (active). With `CC(C)(C)Nc1nc2c(OCCc3ccccc3)cccn2c1-c1ccc(Cl)cc1` the growth was 8.77% (active). In the case of `N#Cc1c(-c2ccc(Cl)cc2)nc(SCc2ccccc2)nc1N1CCNCC1`, the growth is reported as 47.8% (inactive). `COc1ccc(/C=C/C(=O)c2ccc(NC(=O)CSc3nnc(-c4ccc5nc(-c6ccc(Cl)cc6)[nH]c5c4)o3)cc2)cc1` was tested, and the growth was 102% (inactive). With `CC(=O)Nc1cc(F)cc(-c2ccc3[nH]cc(-c4ccccc4)c3n2)c1` the growth was 15.9% (inactive). For `C=CCSc1ccc2c(c1)C(N1CCNCC1)=Nc1ccccc1O2`, the growth was 70.3% [8.25 µM] (inactive). With `Fc1ccc(-c2nc(C(Cl)Cl)nc3cc(-c4ccccc4)nn23)cc1` the growth was -52.3% (active). For `COc1ccc(NC2=C(Cl)C(=O)C(C)=C(C)C2=O)cc1OC`, the growth was 91.4% (inactive). In the case of `O=C1[C@H]2Cc3c([nH]c4ccccc34)[C@@H](c3ccc(Br)cc3)N2C(=O)CN1C1CCN(Cc2ccccc2)CC1`, the growth is reported as 30.6% (inactive). In the case of `Cn1c(SCC(=O)c2cccs2)nc2ccccc2c1=O`, the growth is reported as 91.7% (inactive). With `C/C(=C(/c1ccc(Cl)cc1)c1ccc(OCCN)cc1)c1ccc(C)cc1` the growth was 96.6% (inactive).

Each compound was assayed on CAKI-1 renal in the same assay as above. Conditions: 10 µM unless noted.
With `O=c1[nH]c2ccc(Cl)cc2cc1CSc1ccccc1Nc1nccc(-c2ccc(Cl)cc2)n1` the growth was 82.5% (inactive). `CC(C)(C)OC(=O)N1C(=O)c2c(c3c4ccccc4[nH]c3c3ccc4ccccc4c23)C1=O` was tested, and the growth was 26% (inactive). In the case of `CNC(=O)c1cc(-c2ccc(NC(=O)Nc3ccc(N4CCN(C)CC4)c(C(F)(F)F)c3)cc2)nc2cccnc12`, the growth is reported as -80.4% (active). For `C/C(=N/NC(N)=S)c1ccc(Nc2nc(SCC(C)C)nc(-c3ccc(F)cc3)c2C#N)cc1`, the growth was -9.45% (active). In the case of `CCCCN1C(=O)/C(=c2\sc3n(c2=O)C2C(NN=3)N(CC)C(=O)N2CC)c2cc(Cl)ccc21` (stereo not drawn), the growth is reported as 50.7% (inactive). For `COc1cc(-c2nc3ccc(-c4nnc(SCC(=O)Nc5ccc(C(C)=O)cc5)o4)cc3[nH]2)cc(OC)c1OC`, the growth was 92.7% (inactive). For `N#Cc1c(-c2ccc(Cl)cc2)nc(SCc2ccc(F)cc2)nc1N1CCNCC1`, the growth was 49.8% (inactive). In the case of `Cn1cc(-c2cc(N)n3nc(-c4cn(C)c5ccc(Br)cc45)cc3n2)c2cc(Br)ccc21`, the growth is reported as 79% (inactive). With `Cc1cc(C(=O)Nc2sc3c(c2C(N)=O)CCC(=O)C3)ccc1OCCN1CCCCC1` the growth was 98.3% (inactive). For `NS(=O)(=O)c1ccc(Nc2nc(SCC(=O)c3ccc(Cl)cc3)nc3ccccc23)cc1`, the growth was 74.5% (inactive). For `CC(C)(C)Nc1nc2c(OCCc3ccccc3)cccn2c1-c1ccc(O)cc1`, the growth was 80.1% (inactive). With `CCOc1ccc2nc(NC(=O)c3ccc(C(F)(F)F)cc3)sc2c1` the growth was 98.1% (inactive). For `N#Cc1c(-c2ccc(Cl)cc2)nc(SCc2ccc([N+](=O)[O-])cc2)nc1N1CCNCC1`, the growth was 13.6% (inactive). In the case of `Cc1cccc(/C=C/c2nn3c(-c4ccco4)nnc3s2)c1`, the growth is reported as 91.4% (inactive). With `Cc1sc2c(c1C)c(=O)nc1c(-c3nc(-c4ccc(F)cc4)no3)n[nH]n12` the growth was 92.8% (inactive). With `C[C@@H]1CN(c2ccc3ncc(C#Cc4cncc(C(=O)Nc5ccc(CN6CCN(C)CC6)c(C(F)(F)F)c5)c4)n3n2)C[C@H](C)O1` the growth was -94.1% (active). With `Nc1c(C(=O)Nc2ccc(Cl)cc2)sc2nc(-c3cnccn3)cc(-c3cccs3)c12` the growth was -6.36% (active). For `O=c1[nH]c2ccccc2cc1CSc1ccccc1Nc1nccc(-c2ccc(C(F)(F)F)cc2)n1`, the growth was 64.4% (inactive). For `Cc1c(Nc2nnc(SCC(=O)Nc3sc4c(c3C#N)CCCC4)s2)c(=O)n(-c2ccccc2)n1C`, the growth was 110% (inactive). With `CS(=O)(=O)c1ccc(-c2nc3ccccn3c2C=Nc2ccc(Cl)cc2)cc1` the growth was 42.9% (inactive). `N[C@@H](Cc1cn(-c2c3ccccc3nc3ccccc23)nn1)C(=O)O` was tested, and the growth was 93.8% (inactive). For `CC(C)(C)Nc1nc2c(OCCc3ccccc3)cccn2c1-c1cccc(F)c1`, the growth was -11.5% (active). With `CCN1C(=S)N(c2ccccc2)C2NC(=O)N(/N=C/C=C/c3ccccc3OC)C21` (stereo not drawn) the growth was 72.6% (inactive). With `CCOC(=O)c1csc(NC(=O)CSc2nc3sc4c(c3c(=O)n2-c2ccc(Cl)cc2)CCCC4)n1` the growth was 92% (inactive). In the case of `Cc1ccc(CNS(=O)(=O)/N=C2\NC(=O)NC2=C(Cl)Cl)cc1`, the growth is reported as 94.6% (inactive). For `CO/N=C1\CCc2c(sc(NC(=O)c3cccc(C(F)(F)F)c3)c2C(N)=O)C1`, the growth was 11.3% (inactive). In the case of `O=C(CSc1nc2sc3c(c2c(=O)n1-c1ccc(Cl)cc1)CCCC3)N/N=C/c1ccc(F)cc1`, the growth is reported as 98% (inactive). With `CN1CCN(Cc2ccc(NC(=O)c3cncc(C#Cc4cnc5[nH]ncc5c4)c3)cc2C(F)(F)F)CC1` the growth was -13.2% (active). `CC(C)(C)Nc1nc2c(OCCc3ccccc3)cccn2c1-c1ccc(Cl)cc1` was tested, and the growth was 29.3% (inactive). For `N#Cc1c(-c2ccc(Cl)cc2)nc(SCc2ccccc2)nc1N1CCNCC1`, the growth was 53.1% (inactive). With `COc1ccc(/C=C/C(=O)c2ccc(NC(=O)CSc3nnc(-c4ccc5nc(-c6ccc(Cl)cc6)[nH]c5c4)o3)cc2)cc1` the growth was 97.4% (inactive). `CC(=O)Nc1cc(F)cc(-c2ccc3[nH]cc(-c4ccccc4)c3n2)c1` was tested, and the growth was -37.1% (active). With `C=CCSc1ccc2c(c1)C(N1CCNCC1)=Nc1ccccc1O2` the growth was 58.8% [8.25 µM] (inactive). For `Fc1ccc(-c2nc(C(Cl)Cl)nc3cc(-c4ccccc4)nn23)cc1`, the growth was -21.4% (active). With `COc1ccc(NC2=C(Cl)C(=O)C(C)=C(C)C2=O)cc1OC` the growth was 89.4% (inactive). In the case of `O=C1[C@H]2Cc3c([nH]c4ccccc34)[C@@H](c3ccc(Br)cc3)N2C(=O)CN1C1CCN(Cc2ccccc2)CC1`, the growth is reported as 44.9% (inactive). `Cn1c(SCC(=O)c2cccs2)nc2ccccc2c1=O` was tested, and the growth was 82.1% (inactive). In the case of `C/C(=C(/c1ccc(Cl)cc1)c1ccc(OCCN)cc1)c1ccc(C)cc1`, the growth is reported as 86.6% (inactive).
